TDP1 inh: blocks human tyrosyl-DNA phosphodiesterase 1; Q9NUW8; recombinant TDP1, AlphaScreen DNA substrate cleavage; Potency, µM (series often up to 130 µM), for the others: top-dose activity change, negative = inhibition, most hits filed as inhibitors; 0.28% of 350,000 active; further: potency means the concentration at half of the fitted maximal effect; on the % scale 0 is the no-effect control and ±100 the full control effect; nearly all actives have a fitted effect of over 40% in size
Target sequence (Q9NUW8 whole entry, looked up): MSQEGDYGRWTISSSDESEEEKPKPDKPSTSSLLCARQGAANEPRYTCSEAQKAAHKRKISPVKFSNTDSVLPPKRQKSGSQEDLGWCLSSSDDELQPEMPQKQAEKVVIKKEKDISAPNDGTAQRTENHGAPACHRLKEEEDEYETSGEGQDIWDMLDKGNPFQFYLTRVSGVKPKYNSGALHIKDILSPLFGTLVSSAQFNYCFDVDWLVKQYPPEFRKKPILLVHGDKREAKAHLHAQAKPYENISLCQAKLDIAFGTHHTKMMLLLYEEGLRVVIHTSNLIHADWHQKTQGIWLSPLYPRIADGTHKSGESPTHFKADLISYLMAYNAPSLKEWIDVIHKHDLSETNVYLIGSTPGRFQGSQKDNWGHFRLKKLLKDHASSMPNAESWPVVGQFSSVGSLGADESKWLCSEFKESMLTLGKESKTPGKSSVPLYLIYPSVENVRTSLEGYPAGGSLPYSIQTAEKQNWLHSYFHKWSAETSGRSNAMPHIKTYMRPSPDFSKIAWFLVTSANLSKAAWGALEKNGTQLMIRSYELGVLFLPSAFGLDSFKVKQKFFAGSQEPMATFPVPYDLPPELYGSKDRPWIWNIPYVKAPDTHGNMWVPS
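Recombinant human Tdp1 (E. coli-expressed, 1 nM final) preincubated with compounds 15 min at room temperature, then 5'-biotin/3'-phosphotyrosine-FITC DNA substrate (15 nM final) added for 5 min. AlphaScreen beads (10 ug/ml final) added 10 min; cleavage lowers signal.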
TGFb inhibitor: blocks TGF-b signaling; 1.2% of 410,000 active; Potency, µM (doses to about 46.1 µM), for inactives: top-dose activity, negative = inhibition, actives largely listed as inhibitors; HepG2 CAGA-GFP TGF-b/SMAD3 reporter, GFP fluorescence, 18 h; TGF-beta stimulated, 500 pg/mL final; further: potency means the concentration at half of the fitted maximal effect; on the % scale 0 is the no-effect control and ±100 the full control effect; nearly all actives have a fitted effect of over 65% in size
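Inhibition was scored as loss of TGF-beta-induced (500 pg/mL final, 18 hours, 37 degrees C) GFP in HEPG2 cells carrying a CAGA-GFP reporter, in DMEM with 1% FBS. Well GFP was summed per cell; Activity was normalised to unstimulated and stimulated DMSO wells, then concentration-response fitting.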
DT40 TDP1 CPT: growth inhibition of DT40 Tdp1-/-;hTDP1 cells with camptothecin (screen for TDP1 inhibitors). AID 686979. Potency, µM (doses to about 46.2 µM), without a hit: at the highest dose activity change, negative = growth inhibition, actives largely listed as inhibitors. 12% of 420,000 active. chicken DT40 Tdp1-/-;hTDP1 cells + 20 nM CPT, ATP luminescence, 48 h; further: potency means the concentration at half of the fitted maximal effect; on the % scale 0 is the no-effect control and ±100 the full control effect; nearly all actives have a fitted effect of over 55% in size
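Chicken DT40 Tdp1-/- cells complemented with human TDP1, 400 cells/well, exposed to compounds plus 20 nM camptothecin for at least 48 h at 37 C; viability read as ATP content by CellTiter-Glo luminescence.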
IL1B secr inh: inhibitors of inflammasome signaling (IL-1 beta secretion). THP-1 LPS/ATP IL-1B secretion, AlphaLISA, 16 h; stronger effect = lower value. 4.7% of 360,000 active. activity change, % at 57.5 µM; in the data active means activity change below about -50%; inconclusive means mostly about -30% to -49%; further: on the % scale 0 is the no-effect control and ±100 the full control effect
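THP-1 cells pretreated 1 hr with compounds (up to 57.5 uM final), then stimulated with LPS (250 ng/mL final) plus ATP (1.25 mM final); secreted IL-1B measured by AlphaLISA after 16 hr, decreased signal indicating inhibition.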
HepG2 viability: counter-screen for TGF-b inhibitors: cytotoxicity in HepG2 cells | HepG2 CAGA-GFP viability, ATP luminescence, 18 h | 0.76% of 410,000 active | Potency, µM (titrated, usually from 46.1 µM), for inactives: at the highest dose activity change, negative = cytotoxicity, most hits filed as cytotoxic | AID 588856; further: potency means the concentration at half of the fitted maximal effect
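CellTiter-Glo luminescence gave cytotoxicity after 18 hours at 37 degrees C. The cells were HepG2 CAGA-GFP in 1% FBS DMEM, stimulated with 500 pg/mL TGF-beta after compound addition. %Activity was normalised to no-cell wells (complete cell-killing) and DMSO (no toxicity), and curves were fitted and classified.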
TDP1 cell noCPT: qHTS for Inhibitors of human tyrosyl-DNA phosphodiesterase 1 (TDP1): qHTS in cells in absence of CPT. DT40 Tdp1-/- hTDP1 cells, no CPT, ATP luminescence, 48 h. Potency, µM (top dose mostly 46.2 µM), without a hit: top-dose activity change, negative = growth inhibition, most hits filed as inhibitors. 15% of 420,000 active; further: potency means the concentration at half of the fitted maximal effect; on the % scale 0 is the no-effect control and ±100 the full control effect; nearly all actives have a fitted effect of over 55% in size
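No-CPT arm: Tdp1-/-;hTDP1 DT40 cells (400/well) plus compounds, incubated ≥48 hr at 37 °C. Readout CellTiter-Glo luminescence.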
* = called active by the depositor; u = inconclusive; x = no result shown; [ ] = dose if it differs, or a comment. In the library only some 19% were active in any assay of this set; here they are far more common. Unless noted, the call rests on the fitted dose curve; in most records, active means well fitted curve in the direction sought with a large enough effect; inconclusive means small, poorly fitted or top-dose-only effect, or another doubt; inactive means no such curve, though single readings can be large; an effect the other way counts as inactive or inconclusive.

SMILES	TDP1 inh	TGFb inhibitor	DT40 TDP1 CPT	IL1B secr inh	HepG2 viability	TDP1 cell noCPT
Cc1ccc(-n2c(=O)c3c(cnn3C)n(Cc3ccc(Cl)cc3)c2=O)cc1	8.8%	x	-10.4%	x	-1.0%	u
CCc1ccc(NC2=NCC(c3ccccc3)S2)cc1 (stereo not given)	0.0%	u	-24.1%	-6.3	-60.8%	u
C[C@H](CO)N1C[C@H](C)[C@@H](CN(C)Cc2cccnc2)Oc2cc(-c3cccnc3)ccc2S1(=O)=O	x	-1.1%	-20.1%	-20.7	-39.8%	-27.5%
CCOC(=O)[C@]12CCC=C1N(Cc1ccccc1)C(=O)[C@H](CC(=O)NCc1ccc(C)o1)C2	x	x	-29.3%	-3.0	x	-18.2%
CCOC(=O)C1CCN(c2ncnc3c2nc2n3CCCCC2)CC1	3.7%	0.0%	-5.8%	x	-1.3%	-5.3%
CCc1noc(-c2ccc(N3CCCCC3)c([N+](=O)[O-])c2)n1	11.4%	-6.4%	u	x	-19.5%	4.5%
Cc1ccccc1NC(=O)CSc1nc2c(oc3ccccc32)c(=O)n1-c1ccccc1F	-2.0%	u	u	x	-31.2%	23.1µM*
CCOc1ccc(CC(=O)NCCc2csc(-c3ccc(C)cc3)n2)cc1	6.6%	0.0%	u	x	-7.9%	20.6µM*
CCc1ccc(-n2nc3cc(C)c(NC(=O)c4cccc5ccccc45)cc3n2)cc1	1.9%	5.5%	20.6µM*	x	3.5%	u
CCOC(=O)N/N=C(C)/C=C/c1ccccc1	2.3%	-15.1%	0.366µM*	-2.9	-1.3%	0.082µM*
Cc1ccc(C)c(NC(=O)CSc2ncc3c(n2)-c2ccc(Cl)cc2N(C)S3(=O)=O)c1	-2.6%	15.0%	u	x	-5.6%	18.4µM*
O=C(CCl)Nc1cc(S(=O)(=O)N2CCCCCC2)ccc1Cl	-2.3%	3.0%	3.66µM*	-101.4*	-14.4%	2.59µM*
CCOC(=O)c1ccccc1NC(=O)N1CCCN(S(=O)(=O)c2ccc3c(ccn3CC)c2)CC1	5.3%	-0.8%	x	x	-25.0%	x
Cc1ccc(Nc2nc3ccc(C)cc3nc2-n2nc(C)cc2C)c(C)c1	-2.1%[12.3 µM]	20.1%	-1.2%	x	6.9%	2.3%
CCOc1ccc(NC(=O)[C@@H](c2ccccc2)N2Cc3ccccc3C2=O)cc1	4.6%	u	-8.5%	x	-31.6%	u
Cc1ccc(Cl)cc1N1CCN(C(=O)c2c(C)oc3ncnc(N4CCCCC4)c23)CC1	5.3%	u	9.2µM*	x	-66.0%	6.51µM*
Cc1ccc(-c2cn3c(n2)sc2cc(C(=O)NC4CCCc5ccccc54)ccc23)cc1 (stereo not given)	3.9%	32.7%	13µM*	x	0.1%	13µM*
CC(OC(=O)C1=Cc2ccccc2OC1)C(=O)NCc1ccco1 (stereo not given)	2.7%	-18.4%	-7.7%	-9.7	-3.7%	u
O=C(NCCN1CCN(c2ccccc2Cl)CC1)Nc1ccccc1	x	-2.6%	-11.4%	-21.5	5.4%	u
COc1cccc(C(=O)Nc2c(C(=O)NC(C)(C)C)oc3ccccc23)c1	-2.1%	-2.4%	18.4µM*	x	-25.2%	u
Cc1cccc(-n2cc(CNCCN3CCOC3=O)c(-c3cccc(F)c3)n2)c1	2.7%	-20.6%	u	-57.5*	-19.9%	20.6µM*
Cc1ccc(NC(=O)COc2ccc(/C=C3/SC(=Nc4ccccc4)N(Cc4cccnc4)C3=O)cc2)cc1	3.5%	-4.6%	5.17µM*	-1.9	1.5%	6.51µM*
CCOCCOC(=O)c1ccc(NC(=O)/C=C/c2ccc(OC)c(OC)c2)cc1	0.4%[12.3 µM]	u	25.9µM*	x	-50.4%	9.2µM*
COc1ccc(NC(=O)Cn2c(=O)n(C(C)C)c(=O)c3oc4ccccc4c32)cc1Cl	2.6%	u	u	x	-4.9%	16.4µM*
CN(C)c1ccc(-c2nc3ccc(Cl)cn3c2Nc2ccc3c(c2)OCCO3)cc1	11.6%	-1.5%	u	x	-21.1%	14.6µM*
SMILES	TDP1 inh	TGFb inhibitor	DT40 TDP1 CPT	IL1B secr inh	HepG2 viability	TDP1 cell noCPT
Cc1ccccc1NC(=O)CSc1nc(-c2ccco2)nc2cc(=O)[nH]n12	x	-22.3%	8.3%	x	-5.7%	-1.5%
C(#Cc1ccccc1)C[N+]1(CC#Cc2ccccc2)CCCCC1	8.3%	-12.3%	1.84µM*	-86.3*	-0.4%	1.46µM*
C=CCC1(CC=C)CCCN1C(=O)c1cc(COc2ccc(C)nc2)on1	-0.4%	u	2.59µM*	-8.5	-42.6%	0.92µM*
Cc1cccc(NC(=O)CSc2nc3ccccc3nc2N2CCCC2)c1	x	-0.2%	u	u	-18.4%	u
Brc1ccc(OCc2nc(-c3ccccn3)n[nH]2)cc1	12.7%	-18.8%	u	-13.3	-22.8%	14.6µM*
COc1ccc(CNC(=O)CSc2ncc3c(n2)-c2ccc(Cl)cc2N(Cc2ccc(F)cc2)S3(=O)=O)cc1OC	2.6%	-10.0%	11.6µM*	x	-22.2%	11.6µM*
CC(C)CCNC(=O)c1ccc2c(c1)NC(=O)C(C(C)C)N2 (stereo not given)	0.0%	-7.1%	-29.0%	x	-6.7%	-2.8%
CC(C)Oc1cc(C(=O)NC2CCCCC2)c2ccccc2n1	-3.0%	3.5%	u	-17.3	-44.9%	u
COc1ccc(Nc2oc(-c3ccc(COc4ccc(OC)cc4)o3)nc2C#N)cc1	-3.6%	-5.7%	-4.6%	x	-19.2%	-22.8%
O=[N+]([O-])c1ccc(/C=N/NC(=S)Nc2ccccc2)o1	2.7%	u	14.6µM*	-6.1	-59.1%	23.1µM*
CCN(CC)CCN1c2ccccc2Sc2ccc3ccccc3c21	0.0%	-14.0%	-17.2%	-73.7*	-28.9%	16.4µM*
